Measured values published in PubChem BioAssay AID652058 (Broad Institute, 2013).
About 870 (72%) of roughly 1,200 compounds were called active. Another 3% or so got no clear call; they are omitted. The set was probably picked from earlier hits. Only a sample is shown. Potency and affinity values are given separately. A number with no mark means an inactive call.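 How the source made its calls: active means every test run fits a falling curve whose half-maximal concentration is at most twice the top valid dose; inconclusive means runs disagree, or flat 30 to 70% inhibition, or poor fit; inactive means every run inactive: flat, rising or weaker potency.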

Assay: blockers of HIV-1 ZM109 envelope-driven cell-cell fusion – HeLa effector, CEM target cells, luciferase, cherry-pick, dose response (AID 652058);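 further: 0% = neutral control wells and -100% = maraviroc 300 nM wells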
Conditions: HeLa Env/CEM cell fusion, 16-24 h; series mostly up to 35 µM; activity change, negative = inhibition: at the top concentration

SMILES	activity change, negative = inhibition
CN(C(=O)c1cccc(NC(=O)Cc2cccc(NC(=O)C3CCCN(C(=O)C4CCC4)C3)c2)c1)C1CCC1 (stereo unspecified)	-13.5%
CCCn1c(=S)[nH]c2cc(C(=O)N3CCCC(C(=O)OCC)C3)ccc2c1=O (stereo unspecified)	-20.2%
COc1ccc(S(=O)(=O)N2CCCCC2)cc1NC(=O)CN(Cc1ccco1)Cc1ccco1	-3.11%
O=C(COC(=O)c1ncc(Cl)c(Cl)c1Cl)NCc1cccs1	-0.439%
CCc1cc2c(NCc3ccco3)ncnc2s1	-21.6%
COc1ccc(-c2cc(=O)oc3c(C)c(O)ccc23)cc1	-27.8%
COc1cccc(S(=O)(=O)N(C)C[C@@H]2Oc3cc(C#CCC(C)C)ccc3S(=O)(=O)N([C@H](C)CO)C[C@@H]2C)c1	-39.7%
COc1cccc(S(=O)(=O)N(C)C[C@H]2Oc3cc(C#CCC(C)C)ccc3S(=O)(=O)N([C@H](C)CO)C[C@H]2C)c1	-3.45%
COc1ccc(OC)c(-c2cc(C(=O)Nc3c(C)nn(Cc4ccc(Cl)cc4)c3C)no2)c1	14.8%
CC(Cl)=CCn1c(NCCc2ccccc2)nc2c1c(=O)n(C)c(=O)n2C	-36.6% [at 16 µM]
C[C@@H]1CN([C@@H](C)CO)C(=O)c2cc(NC(=O)c3ccncc3)ccc2O[C@@H]1CN(C)Cc1ccncc1	10.1%
C[C@@H]1CN([C@@H](C)CO)C(=O)c2cc(NC(=O)c3ccncc3)ccc2O[C@H]1CN(C)Cc1ccncc1	5.72%
CCCCNC(=O)C[C@H]1C[C@@]2(C(=O)OC)C(=C[C@H](C(C)(C)C)O[C@@H]2C)N(Cc2ccc3c(c2)OCO3)C1=O	-40%
CC(C)OCCCn1c(=S)[nH]c2ccc(N3CCOCC3)cc2c1=O	-35.9%
COCCn1c(=S)[nH]c2cc(C(=O)N3CCN(Cc4ccc5c(c4)OCO5)CC3)ccc2c1=O	5.41%
O=S(=O)(c1ccccc1Cl)N1CCCC1c1nc(-c2ccc(Cl)cc2)no1 (stereo unspecified)	-56.4%
O=C(C[C@@H]1C=C[C@@H](NC(=O)Nc2ccc3c(c2)OCO3)[C@H](CO)O1)NCc1ccc(F)cc1	-30.8%
CCS(=O)(=O)N[C@H]1CC[C@@H](CC(=O)NCc2ccc(Cl)cc2)O[C@@H]1CO	50.7%
Nc1c(S(=O)(=O)c2ccccc2)cnc2c(-c3ccc(F)cc3)cnn12	133%
COc1ccc(OC)c(NC(=O)COc2ccc3c(c2)CCC3)c1	0.146%
COc1ccc(S(=O)(=O)NNC(=O)C2Cc3c(ccc4ccccc34)O2)cc1 (stereo unspecified)	-56.4%
COc1ccc(CCNC(=O)COC(=O)c2cccn2C)cc1	-31.2%

SMILES	activity change, negative = inhibition
COc1ccc(CCCC(=O)NCCc2ccccc2)c(C)c1	33%
Cc1[nH]nc2c1C1(C(=O)N(Cc3ccc(Cl)cc3)c3ccccc31)C(C#N)=C(N)O2 (stereo unspecified)	-29.2%
Cc1ccccc1OCCCCn1cnc2ccccc21	23.8% [at 16 µM]
Cc1ccc(C(=O)NCc2ccccn2)cc1S(=O)(=O)N1CCCCC1	-1.12%
O=C(Nc1ccncc1)c1ccc(Cl)c(S(=O)(=O)N2CCc3ccccc32)c1	36.8% [at 16 µM]
COc1cccc(/C=N/NC(=O)CC2C(=O)NN=C2C)c1O (stereo unspecified)	14.3%
CN(C)CC(=O)Nc1ccc2c(c1)[C@H]1C[C@H](CC(=O)NCc3cccc(F)c3)O[C@@H](CO)[C@H]1O2	113%
O=C(C[C@@H]1CC[C@@H](NC(=O)c2ccncc2)[C@H](CO)O1)NCCc1ccncc1	83%
CC(C)n1c(NCCc2ccccc2)nc2c1c(=O)n(C)c(=O)n2C	-21.3%
CCCCn1c(CN(C)Cc2ccccc2)nc2c1c(=O)n(C)c(=O)n2C	78.3%
CC1CN(S(=O)(=O)c2cc(C(=O)NCCC3=CCCCC3)ccc2Cl)CC(C)O1 (stereo unspecified)	-20.5% [at 16 µM]
Cc1cc(C)c(CN2CCN(C(=O)Cn3ccc(NC(=O)OCc4ccccc4)nc3=O)CC2)c(C)c1	16.7%
CC(c1nc2ccccc2c(=O)[nH]1)N(C)CCOc1ccc(Cl)cc1 (stereo unspecified)	-27%
CNC[C@@H]1Oc2ccc(NS(C)(=O)=O)cc2CC(=O)N([C@H](C)CO)C[C@H]1C	26.6%
COCC(=O)N(C)C[C@H]1Oc2ncc(Br)cc2C(=O)N([C@H](C)CO)C[C@H]1C	-6%
C[C@H]1CN([C@@H](C)CO)C(=O)c2cccc(NC(=O)Nc3ccc(C(F)(F)F)cc3)c2O[C@H]1CN(C)S(=O)(=O)c1ccccc1	108%
O=C(c1cc(COc2cccc(C(F)(F)F)c2)on1)N1CCC(c2ccncc2)CC1	-30.2%
Clc1ccc(-c2noc(CSc3nnc(-c4ccncc4)n3-c3ccccc3)n2)cc1	4.75%
CC1=C(C(=O)OCc2ccc3c(c2)OCO3)C(c2ccc(F)cc2)NC(=O)N1 (stereo unspecified)	103%
Cc1nn(C)c(Cl)c1NC(=O)OCc1ccc(Cl)cc1Cl	-7.87%
CCNC(=O)C[C@H]1CC[C@@H]2[C@@H](COc3ccc(NC(=O)Cc4cccs4)cc3C(=O)N2C)O1	58.5%
CCNC(=O)Nc1ccc2c(c1)C(=O)N(C)[C@@H]1CC[C@@H](CC(=O)NCC3CCCCC3)O[C@@H]1CO2	15.7%

SMILES	activity change, negative = inhibition
CCNC(=O)C[C@@H]1CC[C@@H]2[C@@H](COc3ccc(NC(=O)Cc4cccs4)cc3C(=O)N2C)O1	-19.1%
Cc1nn(C)cc1NC(=O)C[C@H]1CC[C@@H]2[C@@H](COc3ccc(NC(=O)C4CCC4)cc3C(=O)N2C)O1	37.5%
CN(C)CCCNC(=O)[C@H]1[C@H](CO)[C@H]2Cn3c(ccc(C4=CCCC4)c3=O)[C@H]2N1CCC(F)(F)F	15.1%
CNC[C@H]1Oc2c(NC(=O)Nc3ccc4c(c3)OCO4)cccc2C(=O)N([C@H](C)CO)C[C@@H]1C	38.3%
C[C@H](CO)N1C[C@H](C)[C@H](CN(C)Cc2ccccc2)Oc2c(NC(=O)Nc3ccc4c(c3)OCO4)cccc2C1=O	203%
C#CCn1c(=O)c2c(ncn2C)n(C)c1=O	-4.65%
COc1cccc(CNC(=O)C[C@@H]2C=C[C@H](NC(=O)C3CCC3)[C@H](CO)O2)c1	110%
Cc1ccc(-c2ccc3c(c2)O[C@@H](CN(C)Cc2cccnc2)[C@H](C)CN([C@H](C)CO)S3(=O)=O)cc1	-45.1%
Cc1ccc(-c2ccc3c(c2)O[C@H](CN(C)Cc2cccnc2)[C@@H](C)CN([C@H](C)CO)S3(=O)=O)cc1	-40.8%
N#Cc1ccc(CN2CCN(C(=O)CNC(=O)Cc3cccc4ccccc34)CC2)cc1	-37.4%
Cc1cc(C)c(CN2CCN(C(=O)Cn3cnc4c(NCc5ccccc5)ncnc43)CC2)c(C)c1	-15.2%
Nc1ccc(S(=O)(=O)c2ccc(N3CCOCC3)c(N)c2)cc1	-15.2%
CSc1ncccc1C(=O)OCC(=O)Nc1ccc(C)c(S(=O)(=O)N2CCOCC2)c1	20.5%
O=C(OCCOc1cccc(Cl)c1)c1cc(S(=O)(=O)N2CCCCC2)ccc1N1CCOCC1	-9.55%
C[C@H]1NC(=O)[C@@]2(C)[C@H](c3ccccc3)[C@H]3COc4ccccc4[C@@H]3N2C1=O	148%
COc1cc2c(cc1OC)C(=O)N1[C@H]3c4cc(Cl)ccc4OC[C@@H]3[C@H](c3ccccc3)[C@]1(C)C(=O)N2	-15.7%
COc1ccc(OCC(=O)Nc2cc(-c3nn(C)c(=O)c4ccccc34)ccc2OC)cc1	32.8%
COc1ccc(-c2nn(C)c(=O)c3ccccc23)cc1NC(=O)COc1ccccc1	33.2% [at 16 µM]
Cc1ccc(-c2ccc3c(c2)O[C@@H](CN(C)C(=O)C2CCCCC2)[C@H](C)CN([C@H](C)CO)S3(=O)=O)cc1	-97.7%
Cc1ccc(-c2ccc3c(c2)O[C@H](CN(C)Cc2ccncc2)[C@@H](C)CN([C@@H](C)CO)S3(=O)=O)cc1	30.1% [at 16 µM]
Cc1ccc(-c2ccc3c(c2)O[C@@H](CN(C)Cc2ccncc2)[C@H](C)CN([C@H](C)CO)S3(=O)=O)cc1	-87.2%
C[C@H](CO)N1C[C@H](C)[C@H](CN(C)Cc2ccccc2F)Oc2cc(C3=CCCC3)ccc2S1(=O)=O	-114%

SMILES	activity change, negative = inhibition
Cc1ccccc1S(=O)(=O)NC(=O)C1(C)CCN1C(=O)CCc1ccc(Cl)cc1Cl (stereo unspecified)	33.3%
O=C(c1cccc(S(=O)(=O)N2CCN(c3ccccc3)CC2)c1)N1CCCC(C(F)(F)F)C1 (stereo unspecified)	-4.76%
N#Cc1ccc(CSc2nnc(COc3ccccc3)n2-c2ccccc2)cc1	-17.7%
COC(=O)[C@@]1(Cc2ccc(F)cc2)[C@H]2c3cc(C(=O)N(C)C)n(CCO)c3C[C@H]2CN1C(=O)c1ccccc1	101%
CC(NC(=O)c1ccccc1NC(=O)CN1CCc2ccccc2C1)c1ccccc1 (stereo unspecified)	-37%
Cc1ccc(-n2nnnc2SCn2nnc3ccccc3c2=O)c(C)c1	40.8%
Cc1cccc(N2CCN(C(=O)CCCSc3nc4ccccc4[nH]3)CC2)c1C	-31.6%
O=C(NCc1cccnc1)c1c[nH]c2cc3c(cc2c1=O)OCCO3	107%
N#C[C@H]1[C@@H](c2ccccc2/C=C/c2ccccc2)[C@@H](CO)N1S(=O)(=O)c1cccc(F)c1	21.6%
Cc1ccc(CSCCNC(=O)c2ccc(Cl)c(S(=O)(=O)N3CCOCC3)c2)cc1	-30.2%
Cc1nc2sc(C(c3ccco3)N3CCC(Cc4ccccc4)CC3)c(O)n2n1 (stereo unspecified)	66.1%
C[C@H]1CN([C@@H](C)CO)C(=O)Cc2cc(N(C)C)ccc2O[C@H]1CN(C)CC1CC1	35%
COCCCNC(=O)c1sc2ncnc(N3CCc4ccccc4C3)c2c1C	67.1%
CC(C)(C)OC(=O)N1CCc2onc(-c3ccc(Br)cc3)c2C1=O	40.4%
COc1ccc(Nc2ncc(C(=O)N3CCN(c4ccc(F)cc4)CC3)c3ccccc23)cc1	-34.6%
c1coc(CNc2c3c(nc4ccccc24)CCC3)c1	-23.4%
Cc1ccc(NS(=O)(=O)c2cc(C(=O)N(C)C3CCN(C)CC3)ccc2Cl)cc1Cl	13.3%
Cc1cc(Cl)c(S(=O)(=O)N2CCCC2)cc1OCC(=O)NC1CCCCC1	-16.4%
C=CCOc1c(Br)cc(CNc2ccc(NC(=O)C(C)C)c(OC)c2)cc1OC	378% [at 16 µM]
Cc1noc(C)c1NC(=O)N(C)C[C@H]1OCCCC[C@H](C)Oc2ccc(NC(=O)c3ccccc3)cc2C(=O)N([C@H](C)CO)C[C@@H]1C	213%
